Compounds without any hit were thinned out: in the full panel of roughly 83,000, 20% have a hit.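 How to read the values: 0–100, growth inhibition (40 = 60% inhibited); 0, no net growth; -100 to 0, cell death (-40 = 40% of starting cells died; -100 = all dead).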 A number with no mark means an inactive call. Calls of active or inactive are those of the source. How the source made its calls: active means growth percent below 10; inactive means the rest.
tested on: MDA-MB-468 breast; assay: NCI-60 one-dose screen, 48 h (100 = growth as untreated, 0 = no growth, -100 = all killed); details: 10 µM unless noted

Structure (SMILES) | growth
COc1ccc2c(c1)OC13Oc4cc(OC)ccc4C=C1CCCC3=C2 | 56.3%
CC1(C)CC(OCCCC[P+](c2ccccc2)(c2ccccc2)c2ccccc2)CC(C)(C)N1O | -44.2% (active)
NS(=O)(=O)c1ccccc1NC(=O)Nc1nc2ccccc2s1 | 104%
O=C1c2cccnc2C(=O)c2c1c(C(=O)OCCCN1CCOCC1)c1ccccn21 | 4.71% (active)
COC(=O)c1c2c(c[n+]([O-])c1C)C(=O)C=C(NCc1ccccc1)C2=O | -74.9% (active)
CC(=O)Nc1nc(C)c(C(=O)NN)s1 | 87.8%
Cn1cc(-c2nc(-c3c[nH]c4ccccc34)cs2)c2cccnc21 | -12.5% (active)
O=C(/C=C/c1cn(-c2ccccc2)nc1-c1ccc(Cl)cc1)c1cc2ccccc2oc1=O | 64.6%
CCN(CC)c1nc(SCC(=O)Nc2nc3ccc(C)cc3s2)nc(-c2ccccc2)c1C#N | 86.7%
O=Cc1nc2ccccc2[nH]1 | 108%
Clc1ccc2c(c1)C(N1CCNCC1)=Nc1ccccc1O2 | -48.3% (active)
C=C1C(=O)O[C@H]2[C@H]1CC/C(COC(=O)c1cc3cc(F)ccc3[nH]1)=C\CC[C@@]1(C)O[C@@H]21 | -63.2% (active)
Cc1nn(-c2ccc(F)cc2)c2ncnc(Nc3ccc(NC(=O)Nc4ccc(Cl)c(C(F)(F)F)c4)cc3)c12 | -2.58% (active)
CC(=O)/C(=C/c1ccc(Br)cc1)C(=O)c1ccccc1 | 92.3%
NC(=O)c1cc(Br)cc(Br)c1NS(=O)(=O)c1ccccc1 | 106%
C=C1C(=O)O[C@H]2[C@H]1CC/C(COC(=O)NCc1ccc(Cn3c(=O)sn(-c4ccccc4)c3=O)cc1)=C\CC[C@@]1(C)O[C@@H]21 | -33.8% (active)
COc1cc2cc(Oc3ccc(NC(=O)Nc4ccc(Cl)c(Cl)c4)cc3)c(C)nc2cc1OC | -16.7% (active)
O=C(c1nn(-c2ccccc2)c2c1CC(NCc1ccc(F)cc1)CC2)N1CCCCC1 (stereo not given) | 97%
O=C(O)c1ccc(-n2cc(/C=N/Nc3ccccc3)c(-c3ccc(F)cc3F)n2)cc1 | 89.3%
CC(C)c1ccc(C(=O)OC2CCCC2)cc1 | 106%

Structure (SMILES) | growth
COc1ccc(-c2cc(-c3ccccc3)nc(SCCCCCCC(=O)NO)n2)cc1 | 64.1%
O=C(N/N=C/c1ccccc1Cl)C(=O)Nc1cccc(C(F)(F)F)c1 | 89.1%
Cc1cc(=O)cc(C)n1-c1ccccc1 | 100%
COc1cc(C(=O)n2nc(-c3cc(OC)c(OC)c(OC)c3)nc2N)cc(OC)c1OC | 101%
C=C(C[C@](O)(C(=O)/C=C/c1ccc(Cl)cc1)C(=O)OC)c1ccccc1 | 69.5%
N#CC1=C(N)Oc2c(sc3c(Br)cccc23)C1c1ccc(Br)cc1 (stereo not given) | 12.1%
CN1CCN(Cc2ccc(NC(=O)c3cncc(C#Cc4c(N)ncc5cc(F)ccc45)c3)cc2C(F)(F)F)CC1 | 55.6%
O=C(Nc1ccc(-n2cc(-c3ccncc3)c(-c3ccc(Cl)c(O)c3)n2)cc1)c1cc(Cl)cc(Cl)c1 | 57.6%
FC(F)(F)c1cc(CNc2nc(Cl)ncc2Br)cc(C(F)(F)F)c1 | 64.7%
COc1ccccc1/C=C1\Oc2cc(OCCCN3CCCC3)ccc2C1=O | 85.9%
CCN(CC)c1ccc(C(O)C2=CC(=O)c3ccccc3C2=O)cc1 (stereo not given) | -53% (active)
COCCOc1ccc(-c2csc(NC(C)=O)n2)cc1NS(=O)(=O)c1cccc2c(N(C)C)cccc12 | 90.3%
COc1ccc(Oc2nc(NC3CCCC3)nc(Sc3ccc(OC)cc3)n2)cc1 | 93%
CCOC(=O)C1(C)CCCC1N (stereo not given) | 99.2%
CC(=O)OC/C=C(/C)C[P+](c1ccccc1)(c1ccccc1)c1ccccc1 | 1.61% (active)
Cc1ccc2ccc3ccc(C)nc3c2n1.Cc1ccc2ccc3ccc(C)nc3c2n1.Oc1c(Cl)cc(Cl)c2ccc(CN3CCCCC3)nc12.[Ru] | -80% (active)
CCCCC[C@@H]1Cc2cc(O)c(C(=O)O)c3c2[C@H](C[C@]2(OC[C@@H](CC(=O)[C@@](C)(CC)C(=O)OC)[C@@H]2C)O3)O1 | 110%
CC1CCC(C)(C)c2ccccc21 (stereo not given) | 99.6%
CC1O[C@@H](OC2[C@H](OC(=O)/C=C/c3ccc(O)c(O)c3)C(COC3O[C@H](C)C(O)C(O)[C@@H]3O)O[C@@H](OCCc3ccc(O)c(O)c3)[C@H]2O)[C@@H](O)C(O)[C@H]1O (stereo not given in full) | 106%
COC(=O)[C@]1(C)CCC[C@]2(C)[C@H]3C[C@H]4C(C(C)C)=C[C@]3(CC[C@H]21)[C@H]1[C@@H]4[C@@H](OCCC#N)CC[C@@H]1OCCC#N | -6.32% (active)
